Among the test systems are NCI-H23 lung; NCI-H226 lung; NCI-H322M lung; HOP-62 NSCLC; NCI-H460 lung; HOP-92 NSCLC; NCI-H522 lung; A549/ATCC NSCLC; 786-0 renal; COLO 205 colon.
Test in all cases: NCI-60 one-dose screen, 48 h (100 = growth as untreated, 0 = no growth, -100 = all killed)
What all share (conditions): 10 µM unless noted

Data on 13 molecules can be found in PubChem BioAssay (NCI).

Structures are written as SMILES. This is part of a sample that, as a whole, favours compounds with a hit. Of some 83,000 tested, about 20% had one in any assay.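 The endpoint reported here, percent growth, reads 100 for growth as untreated, 0 for no net growth and -100 for all cells dead.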 Values without a mark were called inactive. Active and inactive are the calls of the source. How the source made its calls: active means growth percent below 10; inactive means the rest.

For `CCOc1nc(-c2ccccc2)cc2c(O)c(C(=O)N/N=C/c3ccc(N(C)C)cc3)[nH]c(=O)c12`, the growth in the assay with NCI-H23 lung is 107%; in the assay on NCI-H226 lung, 97.1%; in the assay with NCI-H322M lung, 113%; in the assay with HOP-62 NSCLC, 65.2%; in the assay on NCI-H460 lung, 106%; in the assay on HOP-92 NSCLC, 99.9%. The growth in the assay on NCI-H522 lung is 80.4%; in the assay on A549/ATCC NSCLC, 107%; in the assay with 786-0 renal, 112%; with COLO 205 colon, 229%.

In the case of `CCOC(=O)c1c(-c2ccc(OC)cc2)c(C#N)c2c(C#N)c(N)nn2c1N`, the growth was 62.2% in the assay on NCI-H23 lung; 61.5% in the assay with NCI-H226 lung; 80.9% in the assay with NCI-H322M lung; 35.8% in the assay on HOP-62 NSCLC; 9.75% (active) in the assay with NCI-H460 lung; 15.4% in the assay with HOP-92 NSCLC. Besides, the growth in the assay on NCI-H522 lung is -6.29% (active); in the assay with A549/ATCC NSCLC it was 36.4%; in the assay on 786-0 renal, 45.3%; in the assay on COLO 205 colon it was 18.6%.

Regarding `O=C(CN1C(=O)S/C(=C\C(Cl)=C\c2ccccc2)C1=O)NC1C=CS(=O)(=O)C1` (stereo not given), the growth is 16.7% with NCI-H23 lung; -21.7% (active) with NCI-H226 lung; 88.9% with NCI-H322M lung; 86.5% in the assay on HOP-62 NSCLC; 54% in the assay with NCI-H460 lung; 37.2% in the assay on HOP-92 NSCLC. The growth in the assay on NCI-H522 lung was -46.2% (active); with A549/ATCC NSCLC it was 68.5%; in the assay on 786-0 renal, -74.4% (active); in the assay on COLO 205 colon, -21.8% (active).

On to `COc1cc2cc(NCc3ccncc3)nc(C)c2cc1OC`, for which the growth in the assay on NCI-H23 lung is 91.5%; in the assay on NCI-H226 lung, 89.7%; in the assay with NCI-H322M lung, 103%; in the assay with HOP-62 NSCLC, 62%; in the assay on NCI-H460 lung, 102%; with HOP-92 NSCLC it was 87.2%. Besides, the growth in the assay on NCI-H522 lung is 80.4%; with A549/ATCC NSCLC, 78.9%; with 786-0 renal, 71.8%; in the assay with COLO 205 colon, 95.8%.

As for `O=C(Cc1ccc(F)cc1)c1ccccc1`, the growth with NCI-H23 lung was 103%; in the assay on NCI-H226 lung it was 110%; with NCI-H322M lung it was 99%; with HOP-62 NSCLC, 109%; with NCI-H460 lung, 108%; in the assay with HOP-92 NSCLC it was 89.7%. Moreover, the growth in the assay with NCI-H522 lung was 101%; in the assay on A549/ATCC NSCLC, 102%; in the assay on 786-0 renal, 97.6%; in the assay with COLO 205 colon, 134%.

On to `N#C/C(=C\c1ccccc1Cl)c1cc2ccccc2[nH]1`, for which the growth with NCI-H23 lung was 82.8%; in the assay on NCI-H226 lung, 75.2%; in the assay with NCI-H322M lung, 89.5%; in the assay with HOP-62 NSCLC it was 65.3%; in the assay with NCI-H460 lung, 90.5%; in the assay on HOP-92 NSCLC, 37.3%. The growth in the assay on NCI-H522 lung is 82.5%; in the assay on A549/ATCC NSCLC it was 90.5%; with 786-0 renal, 99.6%; in the assay with COLO 205 colon, 105%.

`CN1CCN(c2ccc(/C=C/C(=O)c3ccc(O)cc3)cc2)CC1`: the growth in the assay with NCI-H23 lung is 93.9%; in the assay on NCI-H226 lung it was 97%; in the assay on NCI-H322M lung, 101%; with HOP-62 NSCLC, 97.7%; in the assay with NCI-H460 lung, 101%; in the assay on HOP-92 NSCLC it was 74.8%. Moreover, the growth in the assay with NCI-H522 lung was 88%; in the assay on A549/ATCC NSCLC it was 97.7%; in the assay on 786-0 renal, 98.8%; in the assay on COLO 205 colon it was 113%.

As to `C[C@]12CCc3c(ccc4cc(O)ccc34)[C@@H]1C[C@H](O)[C@@H]2O`, the growth in the assay on NCI-H23 lung was 94.2%; with NCI-H226 lung, 94.7%; in the assay with NCI-H322M lung, 107%; with HOP-62 NSCLC, 91.7%; in the assay with NCI-H460 lung, 97.8%; in the assay with HOP-92 NSCLC it was 85.6%. Besides, the growth is 98.1% in the assay on NCI-H522 lung, 106% in the assay on A549/ATCC NSCLC, 111% with 786-0 renal and 109% with COLO 205 colon.

Regarding `COc1ccc(C(c2cc(OC)c(OC)c(OC)c2)n2ccnc2)cc1O` (stereo not given), the growth with NCI-H23 lung is 38.9%; in the assay on NCI-H226 lung, 68.7%; with NCI-H322M lung, 48.2%; in the assay on HOP-62 NSCLC, 29.5%; in the assay on NCI-H460 lung, 6.11% (active); in the assay with HOP-92 NSCLC, 25.8%. The growth in the assay on NCI-H522 lung was 12.1%; in the assay on A549/ATCC NSCLC, 12.8%; with 786-0 renal it was 20%; with COLO 205 colon, -9.99% (active).

Regarding `Nc1nc(Nc2ccc(F)cc2)nn1C(=O)c1cc(Cl)ccc1Cl`, the growth in the assay with NCI-H23 lung was 71.9%; in the assay on NCI-H226 lung, 80.9%; with NCI-H322M lung, 66.4%; in the assay with HOP-62 NSCLC, 85.4%; with NCI-H460 lung, 69.4%; with HOP-92 NSCLC, 75.1%. Besides, the growth with NCI-H522 lung is 87.8%; in the assay with A549/ATCC NSCLC it was 75.2%; in the assay with 786-0 renal, 72.9%; in the assay with COLO 205 colon it was 83.8%.

As to `COc1cc(F)c(/C=C/c2cc(/C=C/c3cc(OC)c(OC)cc3F)n(-c3cc(F)cc(F)c3)n2)cc1OC`, the growth is -20.2% (active) in the assay on NCI-H23 lung; 98.1% in the assay on NCI-H226 lung; 15.2% in the assay on NCI-H322M lung; 85.8% in the assay with HOP-62 NSCLC; 47% in the assay with NCI-H460 lung; 80.9% with HOP-92 NSCLC. Further, the growth in the assay on NCI-H522 lung was 47.1%; with A549/ATCC NSCLC it was 44.1%; in the assay on 786-0 renal, 88.3%; in the assay on COLO 205 colon, 115%.

Consider `Cc1nn(-c2nc(-c3cc4ccccc4oc3=O)cs2)c(C)c1N=Nc1ccccc1`, for which the growth was 98% in the assay with NCI-H23 lung; 105% in the assay on NCI-H226 lung; 97.3% in the assay with NCI-H322M lung; 102% in the assay on HOP-62 NSCLC; 108% with NCI-H460 lung; 79.9% in the assay on HOP-92 NSCLC. Also, the growth with NCI-H522 lung was 97.8%; with A549/ATCC NSCLC, 114%; in the assay on 786-0 renal, 104%; in the assay with COLO 205 colon, 114%.

Turning to `COC(=O)c1[nH]nc(OC)c1C1(C(C#N)c2nc3ccccc3s2)CCCc2ccccc21` (stereo not given), the growth was 97.5% in the assay on NCI-H23 lung; 84.9% with NCI-H226 lung; 99.6% in the assay with NCI-H322M lung; 85% in the assay with HOP-62 NSCLC; 99% in the assay with NCI-H460 lung; 72.9% with HOP-92 NSCLC. For the same molecule, the growth is 98.4% with NCI-H522 lung, 96.2% in the assay with A549/ATCC NSCLC, 101% in the assay on 786-0 renal and 103% with COLO 205 colon.
